HP1b binding inh: HP1-beta chromodomain-methylated histone interaction inhibition; AID 540317; Potency, µM (titrated, usually from 114 µM), for inactives: at the top dose activity change, negative = inhibition, hits mostly inhibitors; P83916; 390,000 compounds, 0.56% hits; AlphaScreen HP1-beta / biotin-H3K9me3 peptide binding; note: nearly all actives have a fitted effect of over 70% in size
Target sequence (P83916 whole entry, looked up): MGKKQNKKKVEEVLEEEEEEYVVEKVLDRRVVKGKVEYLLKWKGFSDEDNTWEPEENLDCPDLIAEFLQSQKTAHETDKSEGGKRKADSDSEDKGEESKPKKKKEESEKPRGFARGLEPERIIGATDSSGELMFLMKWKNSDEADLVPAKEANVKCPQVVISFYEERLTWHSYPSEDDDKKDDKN
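AlphaScreen: HP1-beta (50 nM) preformed 30 min with biotin-H3(1-18)K9me3 peptide (50 nM) in PBS pH 7.4, 0.01% Tween-20. Compound added for 30 min at RT, then streptavidin donor/nickel chelate acceptor beads (10 ug/mL) for 30 min.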
Sfp inh: inhibitors of Bacillus subtilis Sfp phosphopantetheinyl transferase | Q9F4F7 | Biochemical Sfp PPTase activity, qHTS | Potency, µM, for inactives: largest response in the series, negative = inhibition, hits mostly inhibitors | 310,000 compounds, 3.5% hits | AID 1490;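 note: the enzyme is Sfp with the accession as filed and its product quenches rhodamine fluorescence; 0% = enzyme reaction without inhibitor and -100% = no enzyme wells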
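Buffer: 50 mM Hepes-Na pH 7.6, 10 mM MgCl2, 0.01% Nonidet P-40, 0.01% BSA. Enzyme 15 nM, pre-exposed to compound 15 min; substrates then added and fluorescence change tracked over 30 min.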
JMJD2A Tudor inh: inhibitors of human JMJD2A Tudor domain; O75164; Potency, µM (series often up to 114 µM), without a hit: top-dose activity change, negative = inhibition, hits mostly inhibitors; AID 504339; 390,000 compounds, 4.4% hits; AlphaScreen JMJD2A-Tudor / H3K4me3 peptide binding; note: % is set by controls: 0 for no effect and ±100 for the full control effect; nearly all actives have a fitted effect of over 50% in size
BAZ2B inh: BAZ2B (human) inhibition; 360,000 compounds, 4.4% hits; Potency, µM (top dose mostly 114 µM), inactives show top-dose activity change, negative = inhibition, most hits filed as inhibitors; Q9UIF8; AlphaScreen BAZ2B-H3K14Ac peptide displacement; note: % is set by controls: 0 for no effect and ±100 for the full control effect; nearly all actives have a fitted effect of over 60% in size
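Multi-concentration screen (max 110 uM) measuring displacement of acetylated histone H3 peptide from BAZ2B by AlphaScreen, using 50 nM protein, 50 nM peptide and 10 ug/mL streptavidin donor plus Ni-chelate acceptor beads.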
G9a inh: blocks human histone lysine methyltransferase G9a; 350,000 compounds, 8.8% hits; Q96KQ7; Potency, µM (top dose mostly 102 µM), for inactives: at the highest dose activity, negative = inhibition, actives largely listed as inhibitors; AID 504332; G9a H3K9 monomethylation, AlphaScreen, 2 h; note: % is set by controls: 0 for no effect and ±100 for the full control effect; nearly all actives have a fitted effect of over 75% in size
Target sequence (Q96KQ7 913-1193 limits assumed): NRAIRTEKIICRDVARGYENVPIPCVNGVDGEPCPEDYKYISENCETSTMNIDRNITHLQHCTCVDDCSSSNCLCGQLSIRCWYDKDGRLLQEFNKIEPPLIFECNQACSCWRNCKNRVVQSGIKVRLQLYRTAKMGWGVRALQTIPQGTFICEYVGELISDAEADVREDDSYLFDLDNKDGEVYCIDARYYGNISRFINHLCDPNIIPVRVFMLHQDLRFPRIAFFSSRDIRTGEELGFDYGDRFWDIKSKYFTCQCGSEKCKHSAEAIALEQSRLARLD
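AlphaScreen read-out: biotin-H3K9 peptide (500 nM) methylation by 20 nM enzyme with 20 uM SAM, 2 h at room temperature after 15 min compound preincubation; anti-monomethyl H3K9 antibody plus donor/acceptor beads, 10 min dark.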
Starred values were filed as active, the others as inactive; ? = inconclusive; nt = no result shown; ! = not active in a repeat; [ ] = remark or other dose. Shown are actives, neighbours in structure and some others; about 12% of the full set was active somewhere. Calls come from the whole dose curve; as a rule, active = well fitted curve in the direction sought with a large enough effect; inconclusive = small, poorly fitted or top-dose-only effect, or another doubt; inactive = no such curve, though single readings can be large; an effect the other way counts as inactive or inconclusive. Potency is the fitted concentration of half-maximal effect.

SMILES | HP1b binding inh | Sfp inh | JMJD2A Tudor inh | BAZ2B inh | G9a inh
Clc1ccc(CN2CCN(c3ncnc4scc(-c5cccs5)c34)CC2)cc1 | -11% | -13% | -7%[57.1 µM] | -35% | 32µM*
O=c1c(Cc2ccc(Cl)cc2)c(O)ccn1Cc1ccccc1 | 7% | 9% | -8% | -3% | 20%[59 µM]
CC[C@]1(O)C[C@@H]2CN(CCc3c([nH]c4ccccc34)[C@@](C(=O)OC)(c3cc4c(cc3OC)N(C)C3[C@]45CCN4CC=C[C@](CC)(C45)[C@@H](OC(C)=O)[C@]3(O)C(=O)OC)C2)C1 (some centres not stated) | nt | 17% | nt | nt | 14µM*
N#Cc1c(NC(=O)CSc2ncnc3sccc23)oc(-c2ccco2)c1-c1ccco1 | ? | ? | 79µM* | 45µM* | ?
COc1ccc(NC2C=CS(=O)(=O)C2)c(OC)c1 (configuration not stated) | 7% | 79µM* | -28% | 10% | 6%[2.33 µM]
CCS(=O)(=O)N1CCC(C(=O)Nc2cc([N+](=O)[O-])ccc2C)CC1 | 15%[57 µM] | 2% | -12% | -1% | -8%
c1ccc2[nH]c(CCCc3nc4ccccc4[nH]3)nc2c1 | 54% | 16% | -12% | -6% | 56µM*
CC(=O)OCC(=O)N1CCN(c2ccc([N+](=O)[O-])cc2)CC1 | 24% | 25% | 3% | 5% | 8%
COc1ccc2c(Cl)c(C(=O)N/N=C/c3ccc4c(c3)OCO4)sc2c1 | -4% | ? | -31% | -1%[57.1 µM] | 2%[12.7 µM]
CS(=O)(=O)c1cccc(-c2csc(N3CCC(C(N)=O)CC3)n2)c1 | 27% | nt | -14% | -22% | -29%[12.7 µM]
O=C(NCc1ccc2c(c1)OCO2)C1CC(=O)N(C2CCCC2)C1 (configuration not stated) | 13% | 26% | -16% | -8% | 6%[12.7 µM]
COc1cc(OC)c(NC(=O)CCCn2nc(C)c3sc4ccccc4c3c2=O)cc1Cl | -14% | nt | ? | ? | 14µM*
CC(C)CCOc1ccc(C2N=C(N)Nc3nc4ccccc4n32)cc1 (configuration not stated) | 21% | nt | -20% | 1% | 2%[59 µM]
Cc1cc(C)nc(SCC(=O)NC2=NC(=O)C(C)S2)n1 (configuration not stated) | -5% | 22µM* | ? | 11% | 18µM*
Cc1cc(/C(=N/O)C(C)(C)NO)ccc1Cl | -18% | -10% | 20µM* | -8% | ?
O/N=C/c1cc2ccccc2n1Cc1ccccc1F | 34% | 24% | -15% | -5% | 57%
O=[N+]([O-])/C=C/c1cn(Cc2ccc(F)cc2)c2ccccc12 | 2% | -16% | -19% | ? | nt
O=C(CN1CCCCCC1)NCCc1ccc(F)cc1 | ? | ? | 3.5µM* | 50µM* | 8.9µM*
Cc1cccc2cc3c(N)c(C#N)sc3nc12 | 112% | 8% | 11% | 9% | 7.9µM*
CC(C)(C)c1nnc(N/N=C/c2ccc(Br)cc2)n(N)c1=O | 30% | ? | -10% | 2% | 13%[59 µM]
CCN(CC)c1ccc(/C=N/Nc2cccc(C)c2)c(O)c1 | 18µM* | ? | 40µM* | 50µM* | 1.4µM*
CCN1CCCc2cc(CN(CCN3CCOCC3)C(=S)Nc3cccc(C)c3)ccc21 | ? | 15% | 11µM* | 8.9µM* | ?
Cc1nnc(NC(=O)C2c3ccccc3Oc3ccccc32)s1 | ? | -91% | -14% | 1% | 11µM*
COc1ccc(OCC(=O)N/N=C/c2cccc3cccnc23)cc1 | 19% | nt | 79µM* | nt | nt
CCC1C(O)=C(c2ccccn2)C(=N)N1c1ccccc1 (configuration not stated) | 25% | -12% | -21% | ? | 22µM*
SMILES | HP1b binding inh | Sfp inh | JMJD2A Tudor inh | BAZ2B inh | G9a inh
O=C1CC(c2ccco2)CC2=C1C(c1ccc(O)cc1)n1nc(C(F)(F)F)nc1N2 (configuration not stated) | ? | nt | 56µM* | nt | nt
C/C(=N\NC(N)=O)C1CC(CC(C)C)C(=O)O1 (configuration not stated) | 41% | 26% | -7% | -15% | 22%[12.7 µM]
CCN(CC)c1ccc(C=Nc2ccccc2)c(O)c1 | ? | -29% | -35% | -38% | ?
NC(=O)C1(N2CCCCC2)CCN(Cc2nc(-c3cccs3)no2)CC1 | 27% | 4% | -13% | -11% | 0%
CN(C)S(=O)(=O)c1ccc(/C(O)=C2/C(=O)C(=O)N(Cc3cccnc3)C2c2ccco2)cc1 (configuration not stated) | 15% | -12% | ? | ? | ?
C/C(=N\NC(=O)c1cnccn1)c1ccc([N+](=O)[O-])cc1 | 14% | 3% | 22µM* | -4% | 10%
N#Cc1ccccc1OCc1cn(CC(=O)c2ccc(O)cc2)nn1 | 3% | nt | 20µM* | nt | nt
CC(=O)c1ccc(N(CC(=O)NCC2CCCO2)C(=O)CCC(=O)Nc2cc(C)on2)cc1 (configuration not stated) | 48% | 4% | -14% | 6% | 17%
O=C(NCC1CCCO1)c1ccc2c(=O)n(-c3ccc(F)cc3)c(=S)[nH]c2c1 (configuration not stated) | 62% | 1% | -8% | -13% | ?
CCOc1ccc(N2C(=O)CC(NCCNc3ccc([N+](=O)[O-])cn3)C2=O)cc1 (configuration not stated) | 41% | 7% | -24% | -20% | 3.2µM*
CN(C)c1ccc(C(CNS(=O)(=O)c2ccc(F)cc2)N2CCCC2)cc1 (configuration not stated) | 10% | nt | ? | ? | -6%[59 µM]
O=C(NCc1ccc(Cl)cc1)N1CCOCC1 | 43% | 15% | 0% | 1% | 53%
Cn1c(=O)n(C)c2cc(/C=N/NC(=O)c3ccc(Cl)cc3Cl)ccc21 | 38% | 15% | -2% | -38%[57.1 µM] | 18%
COc1ccc(N2CCN(C(=O)COC(=O)CNC(=O)c3ccc(Cl)cc3Cl)CC2)cc1 | -10% | nt | -13% | -30% | 45µM*
CCN1CCS/C1=C\C=C\C1=[N+](CC)CCS1 | 45% | 4% | -11% | -20% | 3.2µM*
CCOC(=O)c1c(C)oc2c1c(C=NCCO)c(O)c1ccccc12 | -2% | 50µM* | ? | -39% | 50µM*
Cc1ccc(C2=NOC(=O)/C2=C\c2ccc(C)o2)cc1 | 28µM* | 40µM* | 35µM* | 11µM* | nt
COc1ccc(CNC(=O)C2Cc3cc(S(=O)(=O)N4CCCC4)ccc3N2C(C)=O)c(OC)c1 (configuration not stated) | 42% | 9% | -23% | ? | 22µM*
O=S(=O)(Cc1ccccc1)Nc1ccccc1Br | 25% | 15% | -2% | 2% | -2%
COC(=O)CCCC(=O)N1CCC(CO)(CCc2ccccc2)CC1 | 22% | 15% | -5% | 6% | 2%
